{"source": "PubChem BioAssay AID1259336", "about": "(Sattelle Laboratory, UCL Respiratory, Division of Medicine, …, 2017)", "note": "A number with no mark means an inactive call. Active and inactive are the calls of the source. No stated cut-off is given here; in the data, active means log2 fold change growth below about -1.8; inactive means the rest.", "data": [{"experiment": "anthelmintic activity against nematode growth – whole organism, log2 fold change (AID 1259336);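 further: growth scored by imaging after five days at 20 °C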", "settings": "C. elegans growth, anthelmintic screen; active compounds read low", "values": [{"compound": "COC(=O)C1=C(C)NC(C)=C(C(=O)OC(C)C)[C@H]1c1cccc2nonc12", "log2 fold change growth": "-2.22 (active)"}, {"compound": "Nc1ncc(-c2ccc(C(F)(F)F)nc2)cc1-c1ccc(C(F)(F)F)nc1", "log2 fold change growth": 0.0312}, {"compound": "COc1ccc([C@@H]2CC(c3cccs3)=NN2C(=O)c2ccco2)cc1OC", "log2 fold change growth": -0.296}, {"compound": "CC1(O)CC(c2nc(-c3ccc4ccc(-c5ccccc5)nc4c3)c3c(N)nccn23)C1", "note": "(stereo not given)", "log2 fold change growth": -0.23}, {"compound": "Cc1cc(C)n2nc(C(=O)Nc3cc(C(F)(F)F)ccc3N3CCOCC3)nc2n1", "log2 fold change growth": 0.174}, {"compound": "O[C@@H](c1cc(C(F)(F)F)nc2c(C(F)(F)F)cccc12)[C@H]1CCCCN1", "log2 fold change growth": -0.189}, {"compound": "CCOc1ccc(-c2nc(CNCCc3ccc(F)cc3)cs2)cc1", "log2 fold change growth": 0.153}, {"compound": "CC(C)(C)OC(=O)N1CCN(c2cc(-c3ccc(Oc4ccccc4)cc3)[nH]n2)CC1", "log2 fold change growth": -0.56}, {"compound": "CCOc1ccc2cc(-c3nn(CC4CCN(C)CC4)c4ncnc(N)c34)ccc2c1", "log2 fold change growth": 0.151}, {"compound": "NC(=O)c1cc(Br)ccc1OCCOc1ccccc1", "log2 fold change growth": 0.186}, {"compound": "O=C(COc1cccc(F)c1)Nc1nc(-c2ccccn2)cs1", "log2 fold change growth": -0.223}, {"compound": "Cc1cc(NCCc2ccccc2)nc(/N=C(\\N)Nc2ccc(Cl)cc2)n1", "log2 fold change growth": 0.186}, {"compound": "CC(C)[C@@H](C(=O)Nc1ccc(S(=O)(=O)N(C)C)cc1)c1ccc(Cl)cc1", "log2 fold change growth": "-5.06 (active)"}, {"compound": "COc1ccc(-c2cnc3ccc(NCc4ccc(S(N)(=O)=O)cc4)nn23)cn1", "log2 fold change growth": 0.21}, {"compound": "CC1=Nc2ccc(Cl)cc2[C@@](O)(c2ccc(C)cc2)N1CCN1CCCCC1", "log2 fold change growth": 0.034}]}]}
